Test results from PubChem BioAssay AID2284171 (EPA ToxCast).
Records with an inconclusive call do not appear. The source made the active and inactive calls. How the source made its calls: active means hit-call score of the fitted dose curve at least 0.9, where 1 is the maximum; inconclusive means response in the unintended direction; inactive means score below 0.9.

Experiment: ERF_FR_GPCR_rPY2: Eurofins (ERF) G Protein-Coupled Receptor (GPCR) Radioligand Binding LeadHunter Assay for rat P2Y Receptor (Non-Selective) Agonism
Experimental: ERF_FR_GPCR_rPY2 is a biochemical, single-readout assay that uses extracted gene-proteins in a cell-free assay. Measurements were taken 1 hour after chemical dosing in a 96-well plate. See Non-Selective Rat P2Y GPCR Binding (Agonist Radioligand) Assay, Cerep.ERF_FR_GPCR_rPY2 is an assay component calculated from the ERF_FR_GPCR_rPY2 assay. It is designed to measure radioligand binding using a type of binding reporter as detected by scintillation counting with radiometry technology.Data from the assay component ERF_FR_GPCR_rPY2 was analyzed at the assay endpoint, ERF_FR_GPCR_rPY2, in the positive analysis fitting direction relative to DMSO as the negative control and baseline of activity. Using a type of binding reporter, gain-of-signal activity can be used to understand changes in binding as they relate to gene P2RY1. To generalize the intended target to other relatable targets, this assay endpoint is annotated to the gpcr intended target family, where the subfamily is P2Y.
Rat cells are incubated for 60 minutes at room temprature with [35S]dATPalpha S (10 nM) ligand and Datpalphas as control inhibitor. Test Sample Requirements: Minimum for 1) Screen: 60 ul of 10 mM stock -OR- 1 mg (pre-weighed) for 10 uM final testing. 2) Dose Response: 90 ul of 10 mM stock -OR- 1 mg (pre-weighed) for a top concentration at 10 uM.

Q: For `O=C(/C=C/c1ccc(O)cc1)CC(=O)/C=C/c1ccc(O)cc1`, which AC50 is on record?
A: The AC50 was 937 nM (active).
